Consider four molecules from PubChem BioAssay (EPA / NIEHS).

The source made the active and inactive calls. The calls were made as follows: active = hit-call score of the fitted dose curve at least 0.9, where 1 is the maximum; inactive = score below 0.9.

Assay [1] is described as follows: ATG_M_61_CIS: Attagene CIS-FACTORIAL HepG2 Assay for M61 Transcription Factor (Internal Marker) (AID 2282937). Conditions: HepG2 Attagene CIS-FACTORIAL M61 internal marker reporter; actives raise or lower the signal. A digest of the protocol: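 Readout is reporter mRNA by RT-PCR, fluorescent primer extension and capillary electrophoresis, with gain or loss fitted relative to DMSO. Transfected HepG2 cells carrying endogenous-TF-driven cis reporters were exposed to chemicals for 24 hours.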

Assay [2] can be described thus: ATG_EGR_CIS: Attagene CIS-FACTORIAL HepG2 Assay for human Early Growth Response 1 (EGR1) (AID 2282938). The settings on record: HepG2 Attagene CIS-FACTORIAL EGR reporter mRNA; actives raise or lower the signal. A digest of the protocol:
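After 24 h compound exposure, RNA from reporter-transfected HepG2 cells was reverse-transcribed, PCR-amplified, fluorescently labelled and resolved by capillary electrophoresis. EGR1 reporter transcript changes, up or down, were fitted against DMSO, reflecting endogenous transcription-factor activity.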

A short description of assay [3]: ATG_M_19_CIS: Attagene CIS-FACTORIAL HepG2 Assay for M19 Transcription Factor (Internal Marker) (AID 2282939). Conditions: HepG2 Attagene CIS-FACTORIAL M19 internal marker reporter; actives raise or lower the signal. A digest of the protocol:
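Chemical-treated HepG2 (24 h) with MRTU constructs; reporter transcripts detected by fluorescent RT-PCR fragment analysis on capillary electrophoresis. Internal background marker, DMSO as baseline.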

A short description of assay [4]: ATG_ERE_CIS: Attagene CIS-FACTORIAL HepG2 Assay for Estrogen Response Element (ERE) (AID 2282940). The settings on record: HepG2 ERE cis-reporter, Attagene RNA transcript; actives raise or lower the signal. A digest of the protocol:
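Human liver cells (HepG2) bearing transiently transfected, promoter-regulated reporter units were exposed 24 h. Reporter mRNA induction was detected by capillary electrophoresis of labelled RT-PCR products and fitted bidirectionally to DMSO.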

A short description of assay [5]: ATG_Ets_CIS: Attagene CIS-FACTORIAL HepG2 Assay for human Erythroblast Transformation Specific (ETS) (AID 2282941). Conditions: HepG2 ETS cis-reporter transcription, actives raise or lower the signal. A digest of the protocol:
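Endogenous transcription factor activity read as reporter mRNA via RT-PCR and capillary electrophoresis, with gain or loss fitted bidirectionally against DMSO. Human HepG2 liver cells, transiently transfected CIS reporter constructs, 24 h exposure.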

Assay [6] is described as follows: ATG_FoxO_CIS: Attagene CIS-FACTORIAL HepG2 Assay for human Forkhead box O (FoxO) (AID 2282943). Conditions: HepG2 Attagene cis-reporter, FoxO element, mRNA; actives raise or lower the signal. A digest of the protocol: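 HepG2 cells transiently transfected with cis-element-driven reporter units report endogenous FoxO activity. After 24 h chemical exposure, reporter mRNA quantified by RT-PCR, fluorescent labeling, HpaI digestion and capillary electrophoresis; bidirectional fit versus DMSO.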

Assay [7] in a line: ATG_GATA_CIS: Attagene CIS-FACTORIAL HepG2 Assay for human GATA Binding Protein (AID 2282944). The settings on record: HepG2 GATA cis-element reporter, Attagene multiplex mRNA; actives raise or lower the signal. A digest of the protocol: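 Transfected cis-reporter HepG2 cells were treated with chemicals for 24 hours. Total RNA was then converted to cDNA, amplified with reporter-specific primers and analysed by fluorescent capillary electrophoresis, using DMSO-treated wells as baseline.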

The nature of assay [8]: ATG_GLI_CIS: Attagene CIS-FACTORIAL HepG2 Assay for human Zinc Finger Protein GLI1 (AID 2282945). Conditions: HepG2, Attagene cis-factorial reporter mRNA, GLI element; actives raise or lower the signal. A digest of the protocol:
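Transiently transfected HepG2 cells report endogenous transcription factor activity via cis-element-driven reporter units. After 24 h compound exposure, reporter mRNA was measured by RT-PCR with capillary electrophoresis; bidirectional fitting against DMSO baseline.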

Assay [9] concerns the target Bile acid receptor (Homo sapiens) (UniProt Q96RI1). Nature of the assay: ATG_IR1_CIS: Attagene CIS-FACTORIAL HepG2 Assay for human Nuclear Receptor Subfamily 1 Group H Member 4 (NR1H4), IR1 submotif (AID 2282946). Conditions: IR1 reporter transcription, actives raise or lower the signal. A digest of the protocol: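 Fluorescence of capillary-separated, HpaI-digested RT-PCR reporter products gave IR1-element mRNA induction in HepG2 cells 24 h after dosing. Endogenous transcription factors drove the cis-regulated reporters; activity was fitted bidirectionally against DMSO.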

Assay [10] is described as follows: ATG_GRE_CIS: Attagene CIS-FACTORIAL HepG2 Assay for human Glucocorticoid Response Elements (GRE) (AID 2282947). Conditions: HepG2 GRE cis-reporter, Attagene multiplex mRNA; actives raise or lower the signal. The procedure, abridged: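 Read-out: fluorescent reporter-transcript fragments separated by capillary electrophoresis after RT-PCR. Transiently transfected HepG2 cells carrying cis-element-driven reporter units were dosed for 24 h; gain or loss of signal fitted against DMSO control.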

Assay [11] can be described thus: ATG_ISRE_CIS: Attagene CIS-FACTORIAL HepG2 Assay for human Interferon Regulatory Factor 1 (IRF1) binding to an Interferon-Stimulated Response Element (ISRE) (AID 2282948). The settings on record: HepG2 ISRE cis-reporter (Attagene), mRNA transcription readout; actives raise or lower the signal. A digest of the protocol: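 Endogenous transcription factor activity read as reporter transcript abundance via RT-PCR and capillary electrophoresis. HepG2 cells transiently transfected, 24 h chemical exposure. Gain or loss fitted against DMSO baseline.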

Assay [12] can be described thus: ATG_M_32_CIS: Attagene CIS-FACTORIAL HepG2 Assay for M32 Transcription Factor (Internal Marker) (AID 2282949).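 Also: background control marker of the multiplexed CIS panel rather than a real target.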 Conditions: HepG2 Attagene cis-factorial M32 reporter, mRNA; actives raise or lower the signal. A digest of the protocol:
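Using DMSO as baseline, bidirectional curve fits were applied to reporter mRNA signals. These came from transiently transfected HepG2 cells exposed for 24 h, with RNA analysed by RT-PCR, FAM primer extension, HpaI digestion and CE.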

Assay [13] in a line: ATG_M_06_CIS: Attagene CIS-FACTORIAL HepG2 Assay for M06 Transcription Factor (Internal Marker) (AID 2282950). Conditions: HepG2 Attagene CIS-FACTORIAL M06 internal marker reporter; actives raise or lower the signal. A digest of the protocol:
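Cells (HepG2, transiently carrying cis-driven reporter units) receive chemical for 24 h before RNA isolation. Reporter cDNA is PCR-amplified, FAM-labelled by primer extension, HpaI-digested and sized on a capillary analyser.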

Assay [14] deals with Hypoxia-inducible factor 1-alpha (Homo sapiens) (UniProt Q16665). The assay can be described thus: ATG_HIF1a_CIS: Attagene CIS-FACTORIAL HepG2 Assay for human Hypoxia Inducible Factor 1 (HIF1A) (AID 2282951). Conditions: HepG2 Attagene cis-factorial HIF1a reporter transcription; actives raise or lower the signal. The procedure, abridged:
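Activity is fitted in both directions relative to DMSO. Reporter transcripts are read by RT-PCR, fluorescent primer extension and capillary electrophoresis after 24 h chemical treatment. The cells are HepG2 carrying transiently transfected cis-element-driven reporter units responding to endogenous factors.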

Assay [15] concerns the target Hepatocyte nuclear factor 6 (Homo sapiens) (UniProt Q9UBC0). Nature of the assay: ATG_HNF6_CIS: Attagene CIS-FACTORIAL HepG2 Assay for human Hepatocyte Nuclear Factor 6 (HNF6) (AID 2282952). Conditions: HepG2 Attagene cis-factorial HNF6 reporter transcription; actives raise or lower the signal. The procedure, abridged:
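First, HepG2 cells were transfected with the multiplexed cis reporter library and dosed with chemical for 24 h. Next, RNA was reverse-transcribed, PCR-amplified and fluorescently labelled. Finally, HpaI-digested fragments were read by capillary electrophoresis.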

Assay [16] concerns the target Heat shock factor protein 1 (Homo sapiens) (UniProt Q00613). Nature of the assay: ATG_HSE_CIS: Attagene CIS-FACTORIAL HepG2 Assay for human Heat Shock Transcription Factor 1 (HSE) (AID 2282953). The settings on record: HepG2 HSE cis-reporter, Attagene RNA transcription; actives raise or lower the signal. The procedure, abridged: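 Liver-derived HepG2 cells carry transiently introduced multiple reporter units governed by cis promoters. Reporter RNA measured 24 h post-dose through reverse transcription, PCR amplification, fluorescent labelling and capillary electrophoresis, normalised to DMSO.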

Assay [17] is described as follows: ATG_MRE_CIS: Attagene CIS-FACTORIAL HepG2 Assay for human Metal Responsive Element (MRE) (AID 2282954). Conditions: HepG2 MRE cis-reporter transcription, Attagene multiplex; actives raise or lower the signal. A digest of the protocol:
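RT-PCR/capillary electrophoresis readout of reporter mRNA, 24 h post-dosing, in HepG2 cells transfected with multiplexed cis-regulated reporter constructs. Gain or loss of signal fitted bidirectionally against DMSO baseline.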

A short description of assay [18]: ATG_PBREM_CIS: Attagene CIS-FACTORIAL HepG2 Assay for human Phenobarbital-responsive Enhancer Module (PBREM) (AID 2282955). Conditions: HepG2 PBREM cis-reporter, Attagene multiplexed transcription; actives raise or lower the signal. The procedure, abridged: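 Endogenous transcription factor activity was read from reporter transcripts in transiently transfected human HepG2 liver cells after 24 h dosing. RT-PCR products were fluorescently labelled, HpaI-cut and sized by capillary electrophoresis; activity fitted bidirectionally against DMSO baseline.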

Assay [19] addresses Paired box protein Pax-6 (Homo sapiens) (UniProt P26367). The assay can be described thus: ATG_Pax6_CIS: Attagene CIS-FACTORIAL HepG2 Assay for human Paired Box 6 (PAX6) (AID 2282956). The settings on record: HepG2 CIS-FACTORIAL PAX6 reporter transcription, RNA readout; actives raise or lower the signal. A digest of the protocol: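 Read-out is reporter transcript level, measured by RT-PCR with fluorescent primer extension and capillary electrophoresis after 24 h dosing of transfected HepG2 cells. Activity in either direction fitted relative to DMSO control.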

In assay [20] the target is Hepatocyte nuclear factor 3-beta (Homo sapiens) (UniProt Q9Y261). Nature of the assay: ATG_FoxA2_CIS: Attagene CIS-FACTORIAL HepG2 Assay for human Forkhead box A2 (FOXA2) (AID 2282942). Conditions: HepG2 cis-reporter transcription factor activity, 24 h; actives raise or lower the signal. The procedure, abridged: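 Endogenous transcription factor activity is captured via cis-element-driven reporter transcripts in transfected HepG2. Total RNA taken at 24 h post-dosing; labelled RT-PCR products resolved by capillary electrophoresis. Gain or loss fitted versus DMSO.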
Chain of Hepatocyte nuclear factor 3-beta (Homo sapiens) (Q9Y261 whole entry, looked up): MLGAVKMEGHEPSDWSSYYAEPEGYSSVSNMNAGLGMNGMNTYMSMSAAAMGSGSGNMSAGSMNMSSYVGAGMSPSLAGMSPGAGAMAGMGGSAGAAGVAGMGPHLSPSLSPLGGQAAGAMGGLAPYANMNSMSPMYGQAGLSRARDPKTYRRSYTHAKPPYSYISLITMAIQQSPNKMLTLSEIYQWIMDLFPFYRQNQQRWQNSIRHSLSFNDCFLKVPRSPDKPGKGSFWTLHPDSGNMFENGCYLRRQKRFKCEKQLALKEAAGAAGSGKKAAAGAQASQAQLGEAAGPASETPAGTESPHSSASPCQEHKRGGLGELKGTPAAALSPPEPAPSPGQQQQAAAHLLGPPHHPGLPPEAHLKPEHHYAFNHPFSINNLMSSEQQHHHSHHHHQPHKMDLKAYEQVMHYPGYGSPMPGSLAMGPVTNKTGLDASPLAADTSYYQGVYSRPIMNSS

Chain of Hepatocyte nuclear factor 6 (Homo sapiens) (Q9UBC0 whole entry, looked up, the tested form may be a part): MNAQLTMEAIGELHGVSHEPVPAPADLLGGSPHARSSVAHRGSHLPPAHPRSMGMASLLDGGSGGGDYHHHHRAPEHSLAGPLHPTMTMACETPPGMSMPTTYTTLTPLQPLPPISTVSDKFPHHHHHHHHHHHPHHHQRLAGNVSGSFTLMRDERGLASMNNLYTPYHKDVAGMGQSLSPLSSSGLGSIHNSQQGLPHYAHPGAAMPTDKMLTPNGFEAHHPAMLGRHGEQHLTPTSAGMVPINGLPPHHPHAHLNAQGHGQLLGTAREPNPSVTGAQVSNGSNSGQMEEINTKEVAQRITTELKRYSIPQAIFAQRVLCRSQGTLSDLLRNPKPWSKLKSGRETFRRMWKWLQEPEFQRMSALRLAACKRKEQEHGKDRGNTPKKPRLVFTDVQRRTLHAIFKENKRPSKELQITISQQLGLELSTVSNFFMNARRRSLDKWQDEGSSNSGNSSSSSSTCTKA
Chain of Heat shock factor protein 1 (Homo sapiens) (Q00613 whole entry, looked up): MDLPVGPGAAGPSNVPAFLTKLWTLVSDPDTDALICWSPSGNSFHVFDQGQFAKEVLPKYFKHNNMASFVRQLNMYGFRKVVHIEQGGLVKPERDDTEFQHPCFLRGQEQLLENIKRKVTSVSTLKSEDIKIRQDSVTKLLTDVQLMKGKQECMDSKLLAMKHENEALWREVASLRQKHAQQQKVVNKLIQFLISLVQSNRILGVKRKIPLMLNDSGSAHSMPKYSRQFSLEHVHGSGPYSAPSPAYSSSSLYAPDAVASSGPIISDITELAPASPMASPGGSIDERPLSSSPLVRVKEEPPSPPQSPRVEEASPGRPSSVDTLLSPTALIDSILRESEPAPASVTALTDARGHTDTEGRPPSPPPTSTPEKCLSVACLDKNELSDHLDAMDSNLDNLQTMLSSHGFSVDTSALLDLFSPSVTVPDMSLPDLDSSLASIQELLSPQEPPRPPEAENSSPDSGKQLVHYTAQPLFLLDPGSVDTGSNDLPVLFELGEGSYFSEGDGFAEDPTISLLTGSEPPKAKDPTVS
Chain of Hypoxia-inducible factor 1-alpha (Homo sapiens) (Q16665 whole entry, looked up): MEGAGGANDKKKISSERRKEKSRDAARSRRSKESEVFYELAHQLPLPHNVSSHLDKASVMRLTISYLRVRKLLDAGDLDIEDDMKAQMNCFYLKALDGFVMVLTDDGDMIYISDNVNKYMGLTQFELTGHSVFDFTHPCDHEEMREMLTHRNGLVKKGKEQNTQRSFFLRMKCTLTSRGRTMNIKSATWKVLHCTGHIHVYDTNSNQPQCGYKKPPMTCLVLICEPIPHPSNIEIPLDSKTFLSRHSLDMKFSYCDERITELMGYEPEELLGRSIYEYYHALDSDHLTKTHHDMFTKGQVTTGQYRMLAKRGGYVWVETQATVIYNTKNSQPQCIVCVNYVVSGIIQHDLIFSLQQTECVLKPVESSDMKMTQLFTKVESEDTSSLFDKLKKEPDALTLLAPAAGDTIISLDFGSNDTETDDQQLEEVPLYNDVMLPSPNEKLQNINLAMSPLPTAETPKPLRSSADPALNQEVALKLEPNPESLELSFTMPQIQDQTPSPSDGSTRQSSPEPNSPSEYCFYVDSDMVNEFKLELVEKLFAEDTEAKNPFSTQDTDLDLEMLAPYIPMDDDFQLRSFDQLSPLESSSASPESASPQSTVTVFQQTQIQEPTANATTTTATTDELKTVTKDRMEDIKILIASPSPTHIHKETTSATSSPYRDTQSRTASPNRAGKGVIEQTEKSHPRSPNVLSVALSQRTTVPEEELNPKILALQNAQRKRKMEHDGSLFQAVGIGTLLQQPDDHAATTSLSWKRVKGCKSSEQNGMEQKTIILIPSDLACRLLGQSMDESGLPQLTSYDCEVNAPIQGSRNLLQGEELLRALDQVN
Chain of Paired box protein Pax-6 (Homo sapiens) (P26367 whole entry, looked up): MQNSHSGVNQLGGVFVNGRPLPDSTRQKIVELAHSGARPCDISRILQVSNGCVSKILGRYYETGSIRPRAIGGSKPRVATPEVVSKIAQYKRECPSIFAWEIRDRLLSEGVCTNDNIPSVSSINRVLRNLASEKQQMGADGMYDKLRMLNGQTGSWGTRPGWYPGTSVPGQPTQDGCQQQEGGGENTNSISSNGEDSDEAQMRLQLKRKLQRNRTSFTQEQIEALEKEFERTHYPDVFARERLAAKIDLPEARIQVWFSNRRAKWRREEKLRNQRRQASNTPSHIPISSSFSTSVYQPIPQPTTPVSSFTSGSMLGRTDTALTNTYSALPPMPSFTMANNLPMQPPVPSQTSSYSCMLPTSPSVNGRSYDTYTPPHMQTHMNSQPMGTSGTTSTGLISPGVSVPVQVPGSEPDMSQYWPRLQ
Chain of Bile acid receptor (Homo sapiens) (Q96RI1 whole entry, looked up): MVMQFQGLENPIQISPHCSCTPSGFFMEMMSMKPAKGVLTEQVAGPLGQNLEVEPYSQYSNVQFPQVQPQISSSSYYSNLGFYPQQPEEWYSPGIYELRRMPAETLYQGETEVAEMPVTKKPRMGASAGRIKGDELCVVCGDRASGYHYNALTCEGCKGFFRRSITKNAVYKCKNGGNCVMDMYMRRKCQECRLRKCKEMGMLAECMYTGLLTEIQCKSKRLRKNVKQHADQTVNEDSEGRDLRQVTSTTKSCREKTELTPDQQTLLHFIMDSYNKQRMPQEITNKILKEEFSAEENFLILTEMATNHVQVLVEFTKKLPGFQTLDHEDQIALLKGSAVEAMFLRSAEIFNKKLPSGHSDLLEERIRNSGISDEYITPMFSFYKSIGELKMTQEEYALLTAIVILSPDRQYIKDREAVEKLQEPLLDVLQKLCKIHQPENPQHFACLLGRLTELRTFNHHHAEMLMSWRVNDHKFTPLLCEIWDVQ

A word on the AC50: it is the concentration at which the activity in the assay is half-maximal. Turning to `OC(Cc1ccccc1Cl)(Cn1[nH]cnc1=S)C1(Cl)CC1` (configuration not stated), the result in assay [1], in assay [2], in assay [5], in [6], in [7] and in [8] was inactive. The molecule was called inactive in [9], in [10], in assay [12], in assay [13], in assay [14] and in [15]. The result in assay [19] was inactive. The AC50 was 64.6 µM (active) in assay [3]; 7.38 µM (active) in assay [4]; 100 µM (active) in assay [11]; 140 µM (active) in assay [16]; 77.6 µM (active) in assay [17]; 21.7 µM (active) in [18].

For the molecule `CC(C)(COCC1CO1)COCC1CO1` (configuration not stated), the outcome in assay [1], in assay [2], in [3], in [4], in assay [5] and in assay [20] was inactive. For the same molecule, the molecule was called inactive in assay [8], in assay [9], in assay [10], in [11], in assay [12] and in assay [13]. In addition, the result in [14], in assay [15], in [16], in assay [18] and in assay [19] was inactive. Further, the half-maximal activity concentration (AC50) in assay [17] was 100 µM (active).

For the molecule `C[C@@H]1O[C@@H](O[C@H]2C[C@@H](O)[C@]3(CO)[C@H]4[C@H](O)C[C@]5(C)[C@@H](C6=CC(=O)OC6)CC[C@]5(O)[C@@H]4CC[C@]3(O)C2)[C@H](O)[C@H](O)[C@H]1O`, the result in [1], in [3], in assay [4], in [8], in assay [9] and in [12] was inactive. The molecule was classed as inactive in assay [13], in [17], in [18] and in assay [19]. Further, the half-maximal activity concentration (AC50) in assay [2] is 0.0716 µM (active); in assay [5], 0.221 µM (active); in assay [6] it was 0.233 µM (active); in assay [7], 0.0716 µM (active); in assay [10], 0.287 µM (active); in [11] it was 0.279 µM (active). Besides, the AC50 in assay [15] and in assay [16] was 0.0716 µM (active) in each case.

Take `O=C(O)c1cc(I)cc(I)c1I`: the outcome in [1], in assay [2], in [3], in [5], in assay [7] and in assay [8] was inactive. Moreover, the call in [9], in assay [10], in assay [11], in assay [12], in assay [13] and in assay [14] was inactive. The molecule was classed as inactive in assay [15], in [17], in assay [18] and in assay [19]. The AC50 in [4] was 27.8 µM (active).
